Screens: PubChem BioAssay, Sanford-Burnham Center for Chemical Genomics
Compounds with a hit are over-represented: about 3% of the library has one in this group of screens.
SENP8 block-1 = SENP8 protease inhibitors, primary screen, biochemical, luminescence. Sentrin-specific protease 8 (Homo sapiens), Q96LD8. purified SENP8, Z-RLRGG-aminoluciferin cleavage. AID 2540, 2010. actives 1.2% (n = 330,000). inhibition, % at 10 µM; in the data active = inhibition above about 50%
Target sequence (Q96LD8 whole entry, looked up): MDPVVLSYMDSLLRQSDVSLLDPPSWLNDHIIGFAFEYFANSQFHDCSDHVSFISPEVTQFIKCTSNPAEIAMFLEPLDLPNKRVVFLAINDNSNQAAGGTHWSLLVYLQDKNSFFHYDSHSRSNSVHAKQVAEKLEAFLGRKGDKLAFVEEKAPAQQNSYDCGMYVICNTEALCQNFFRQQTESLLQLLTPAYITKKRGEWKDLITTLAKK
SENP6 block = SENP6 protease inhibitors, primary screen, biochemical, luminescence, uHTS; actives 1.8% (n = 330,000); Recombinant SENP6 catalytic domain, aminoluciferin luminescence; Sentrin-specific protease 6 (Homo sapiens), Q9GZR1; AID 2599, 2010; inhibition, % at 10 µM;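 active = inhibition above about 50% at the single tested dose, limit read from the data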;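 also: plate controls were DMSO wells with enzyme for no effect and DMSO wells lacking enzyme for full effect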
SENP7 block = SENP7 protease inhibitors, primary screen, biochemical, luminescence, uHTS; Sentrin-specific protease 7 (Homo sapiens), Q9BQF6; recombinant SENP7, Z-RLRGG-aminoluciferin luminescence, 40 min; inhibition, % at 5 µM; actives 1.5% (n = 330,000);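 active = inhibition above about 50% at the single test dose, limit read from the data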;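 also: plate controls were DMSO with enzyme for no effect and no enzyme buffer wells for full effect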
SENP8 block-2 = human SENP8 protease inhibitors, primary screen, biochemical, fluorescence, Nedd8 protein substrate, uHTS; recombinant SENP8; inhibition, % at 20 µM; actives 0.64% (n = 360,000); AID 602440, 2012; in the data active = inhibition mostly above about 40%, no sharp cut-off; inactive = mostly below about 27%
PPC-1+TRAIL kill = compounds killing PPC-1 cancer cells with TRAIL present, primary screen, TRAIL potentiator project, ATPLite luminescence, uHTS. PPC-1 cells + TRAIL, ATPLite viability luminescence. cell killing (% activity), % at 4 µM or 5 µM. actives 0.41% (n = 220,000);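 active = cell killing above 50% in the first pass at 4 µM, then a duplicate retest at 5 µM averaging 50% or more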;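 also: plate controls were cells with TRAIL plus DMSO for no effect and medium-only wells lacking cells for full effect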
C8 TRAIL sens = viability loss with TRAIL in NB7+C8 cells, primary screen, TRAIL sensitizer project, cell-based, ATPlite luminescence; inhibition (viability loss, TRAIL sensitization), % at 10 µM; actives 1% (n = 360,000);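 active = compounds causing at least 50% loss of cell viability in the single-dose screen, relative to plate controls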
SENP8 confirm = SENP8 protease inhibitors, retest, confirmation, biochemical, luminescence, single concentration | inhibition, % at 12.5 µM | Recombinant SENP8, Z-RLRGG-aminoluciferin luminescence, 60 min | actives 40% (n = 6,200) | AID 488912, 2010 | shares compounds with SENP7 block;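 active = mean inhibition across replicates above about 50%, limit read from the data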
SENP6 confirm = SENP6 protease inhibitors, confirmation, biochemical, luminescence, single concentration; shares compounds with SENP7 block; recombinant SENP6, Z-RLRGG-aminoluciferin luminescence; inhibition, % at 12.5 µM; actives 58% (n = 6,200); AID 488915, 2010
SENP7 conf = SENP7 protease inhibitors, retest, confirmation, biochemical, luminescence, single concentration. shares compounds with SENP7 block. recombinant SENP7, Z-RLRGG-aminoluciferin luminescence, 40 min. inhibition, % at 12.5 µM. actives 69% (n = 6,200)
Casp3 select = caspase-3 protease inhibitors, confirmation, selectivity assay for SENP inhibitor project, biochemical, single concentration; inhibition, % at 12.5 µM; actives 60% (n = 6,200); purified caspase-3, Z-DEVD-aminoluciferin luminescence, 60 min; shares compounds with SENP7 block;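 active = mean inhibition above about 50%, limit read from the data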;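 also: plate controls were enzyme with DMSO for no effect and wells without caspase-3 for full effect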
Target sequence (P42574 28-227 limits assumed): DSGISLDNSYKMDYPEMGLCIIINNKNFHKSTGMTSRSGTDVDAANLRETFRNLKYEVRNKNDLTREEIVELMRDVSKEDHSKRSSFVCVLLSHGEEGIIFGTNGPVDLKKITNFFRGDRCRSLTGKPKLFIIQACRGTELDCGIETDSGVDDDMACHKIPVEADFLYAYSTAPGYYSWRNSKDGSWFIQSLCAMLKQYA
Luc interf = luminescence interference (SENP counter-screen). shares compounds with SENP7 block. Pre-incubated SENP8/Z-RLRGG-aminoluciferin, luciferase luminescence interference. inhibition, % at 12.5 µM. actives 39% (n = 6,200);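 active = mean inhibition above about 50% when retested at one dose, limit read from the data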;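 also: plate controls were DMSO wells with completed reaction for no effect and substrate without enzyme for full effect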
* hit, by the source's call; / = no result given.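 The calls were made as follows, unless noted: active = mean inhibition above about 50% in the one-dose retest (limit read from the data); inactive = the rest.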

SMILES | SENP8 block-1 | SENP6 block | SENP7 block | SENP8 block-2 | PPC-1+TRAIL kill | C8 TRAIL sens | SENP8 confirm | SENP6 confirm | SENP7 conf | Casp3 select | Luc interf
O=C(COc1ccccc1-c1ccccc1)NN=C1CCCC1 | -5 | -33 | -5 | 16 | 24 | -6 | / | / | / | / | /
CN1OC[C@@H]2CN(C(=O)Nc3ccccc3)[C@H](c3ccc(N4CCCCC4)cc3)C[C@@H]21 | / | / | / | 19 | / | -12 | / | / | / | / | /
Cc1ccc(C)c(S(=O)(=O)Nc2ccc(C(N)=O)cc2)c1 | 0 | -15 | 7 | 3 | -1 | -1 | / | / | / | / | /
O=C(COC(=O)c1cccs1)c1ccccc1 | 79* | 90* | 83* | 28 | -6 | -3 | 78* | 80* | 96* | 89* | 84*
Nc1nc2n(n1)C(c1cccc(Cl)c1)CC(c1ccc(F)cc1)N2 (stereo not given) | -7 | -9 | 65* | -42 | -27 | 12 | 8 | 6 | -10 | -4 | -1
COc1ccc(Cn2c(O)c(C=Nc3ccc(OC)cc3)c3ccccc3c2=O)cc1 | 8 | 58* | 33 | -58 | 12 | 5 | 10 | 16 | 8 | 3 | -8
CCOC(=O)CNC(=O)c1sc(NC(=O)c2ccccc2F)nc1C | 70* | 77* | 88* | -13 | 23 | -5 | -5 | 75* | 94* | 92* | 79*
COc1ccc(/C(=N/Nc2ncnc3ccccc23)C(=O)O)cc1 | -1 | -25 | 2 | -7 | / | 0 | / | / | / | / | /
COc1cccc2sc(NN)nc12 | -16 | -27 | -5 | -106 | 9 | 6 | / | / | / | / | /
COc1ccc2cc3cc(C(=O)N4CCCCC4C)oc3nc2c1 (stereo not given) | 52* | 64* | 67* | -410 | / | 31 | 64* | 61* | 88* | 75* | 22
COc1ccc(C=C2C(=O)c3ccccc3C2=O)cc1O | 94* | 95* | 96* | 13 | 26 | -2 | 98* | 98* | 102* | 94* | 20
Cn1ccc(C(=O)OCC(=O)Nc2ccccc2Cl)n1 | 1 | -1 | 1 | 17 | / | 7 | / | / | / | / | /
Cc1ccsc1C(=O)OCc1cc(=O)n2ccsc2n1 | 48 | 53* | 57* | -63 | / | 15 | 27 | 50 | 82* | 81* | 11
O=C1c2ccccc2C(=O)C1c1nccc2ccccc12 | 59* | 97* | 96* | 34 | -3 | 89* | 87* | 81* | 98* | 92* | 29
O=C(Nc1cccc(O)c1)c1c(O)c2ccccc2[nH]c1=O | 62* | 48 | 86* | -26 | / | 46 | 7 | 50* | 78* | 57* | 44
O=C(O)COc1ccc(/C=C/c2nc(-c3ccccc3O)n[nH]2)cc1 | 67* | 87* | 69* | -50 | / | 7 | 84* | 82* | 96* | 71* | 83*
COc1ccc(/C=C2\SC(=S)N(CCC(=O)N3CCCCC3)C2=O)cc1 | -1 | -10 | -5 | 26 | / | -5 | / | / | / | / | /
